Data taken from PubChem BioAssay (Tox21).
Inconclusive results are not listed. The source made the active and inactive calls. Calls follow the shape of the dose curve; as a rule, active = well fitted inhibition curve with a large enough effect in the repeat runs; inconclusive = weak or mixed curves; inactive = no such curve, though single readings can be large or run the other way.

The compounds below were run against Cytochrome P450 2C19 (Homo sapiens) (UniProt P33261) (assay: Cytochrome P450 Family 2 Subfamily C Member 19 (CYP2C19) small molecule antagonists: luciferase reporter qHTS assay (AID 1671197; also: nearly all actives have a fitted effect of over 65% in size)). Conditions: P450-Glo CYP2C19 enzyme, luciferin luminescence, 1 h; series mostly up to 52.9 µM; activity change, negative = inhibition: at the top concentration.
Sequence of Cytochrome P450 2C19 (Homo sapiens) (P33261 whole entry, looked up): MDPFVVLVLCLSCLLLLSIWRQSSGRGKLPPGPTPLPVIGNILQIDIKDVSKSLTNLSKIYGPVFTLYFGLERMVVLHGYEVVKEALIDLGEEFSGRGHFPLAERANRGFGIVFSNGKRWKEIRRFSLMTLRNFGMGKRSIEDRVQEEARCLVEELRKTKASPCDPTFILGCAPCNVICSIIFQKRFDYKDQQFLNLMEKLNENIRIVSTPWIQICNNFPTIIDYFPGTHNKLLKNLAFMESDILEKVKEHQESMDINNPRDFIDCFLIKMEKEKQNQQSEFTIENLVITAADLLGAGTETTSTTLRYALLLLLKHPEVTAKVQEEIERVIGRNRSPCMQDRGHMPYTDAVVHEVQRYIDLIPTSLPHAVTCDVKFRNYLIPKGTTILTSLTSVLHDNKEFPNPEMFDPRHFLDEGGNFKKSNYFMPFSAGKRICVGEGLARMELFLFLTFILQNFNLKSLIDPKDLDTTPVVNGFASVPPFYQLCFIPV
In short: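 Luminescent readout of CYP2C19 activity: luciferin product detected 20 min after adding detection reagent. Before that, compound and enzyme-substrate mix preincubated 10 min at room temperature; NADPH-regenerating system started a 1 h, 37C reaction. Ketoconazole as positive control.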
% is scaled to controls: 0 for no effect and ±100 for the full control effect; potency is read from the fitted curve at half-maximal effect.

Row | Structure (SMILES) | activity change, negative = inhibition | Potency
1 | CN1[C@@H]2CC[C@H]1CC(OC(=O)C(O)c1ccccc1)C2 (stereo partly specified) | 3.27% (inactive) | –
2 | CCOC(=O)COC(=O)c1ccccc1C(=O)OCC | – | 20 µM (active)
3 | C[C@H]1C[C@H]2[C@@H]3CCC4=CC(=O)C=C[C@]4(C)[C@H]3C(=O)C[C@]2(C)[C@@]1(O)C(=O)CO | 14.9% (inactive) | –
4 | Cc1coc2ccccc2c1=O | -12.8% (inactive) | –
5 | CC(CC=O)CC(C)(C)C (stereo unspecified) | 3.12% [at 115 µM] (inactive) | –

The compounds below were run against Cytochrome P450 2C9 (Homo sapiens) (UniProt P11712) (assay: Cytochrome P450 Family 2 Subfamily C Member 9 (CYP2C9) small molecule antagonists: luciferase reporter qHTS assay (AID 1671198; also: nearly all actives have a fitted effect of over 50% in size)). Conditions: P450-Glo CYP2C9 enzyme assay, luciferin luminescence; series mostly up to 115 µM; activity change, negative = inhibition: at the top concentration.
Sequence of Cytochrome P450 2C9 (Homo sapiens) (P11712 whole entry, looked up): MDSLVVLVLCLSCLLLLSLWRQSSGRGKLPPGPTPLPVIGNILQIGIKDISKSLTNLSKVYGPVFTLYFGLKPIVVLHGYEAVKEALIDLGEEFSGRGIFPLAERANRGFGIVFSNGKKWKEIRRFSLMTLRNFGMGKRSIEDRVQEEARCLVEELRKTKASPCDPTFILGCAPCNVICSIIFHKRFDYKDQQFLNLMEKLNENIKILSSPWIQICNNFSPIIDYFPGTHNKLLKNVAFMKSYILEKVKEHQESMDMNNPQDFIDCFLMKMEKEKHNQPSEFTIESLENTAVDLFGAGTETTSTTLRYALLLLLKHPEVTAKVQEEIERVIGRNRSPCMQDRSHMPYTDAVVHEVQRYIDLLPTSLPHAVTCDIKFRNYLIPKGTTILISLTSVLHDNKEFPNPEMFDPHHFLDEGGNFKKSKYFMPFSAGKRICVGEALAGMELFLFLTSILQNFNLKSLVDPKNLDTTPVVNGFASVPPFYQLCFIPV
In short: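 Enzyme-substrate mix preincubated with compound 10 min at room temperature; reaction started with NADPH regeneration solution, 1 h 37C. Luminescent luciferin product read after 20 min detection reagent.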

Row | Structure (SMILES) | Potency | activity change, negative = inhibition
6 | Cc1ccc(-c2ncc(Cl)cc2-c2ccc(S(C)(=O)=O)cc2)cn1 | 17.4 µM (active) | –
7 | FB(F)F | – | 1.13% (inactive)
8 | C=C(C)C(=O)OCC1CCCO1 (stereo unspecified) | – | 4.23% (inactive)
9 | CCOC(=O)COc1cc(-n2ncc(C(F)(F)F)c(C)c2=O)c(F)cc1Cl | 31.7 µM (active) | –
10 | CC1OC1C1CCC2(C)OC2C1 (stereo unspecified) | – | -19.8% (inactive)
11 | Cc1onc(-c2c(Cl)cccc2Cl)c1C(=O)Cl | 17.4 µM (active) | –
12 | NC(=O)N1c2ccccc2CC(=O)c2ccccc21 | – | 51.1% [at 53 µM] (inactive)
13 | CCCCCCCCCCCCCCC(=O)O | – | -2.69% (inactive)
14 | O=[N+]([O-])c1cncn1CCN1CCOCC1 | – | 7.74% [at 53 µM] (inactive)

What follows are compounds tested against Cytochrome P450 1A2 (Homo sapiens) (UniProt P05177) (assay: Cytochrome P450 Family 1 Subfamily A Member 2 (CYP1A2) small molecule antagonists: luciferase reporter qHTS assay (AID 1671199; also: nearly all actives have a fitted effect of over 50% in size)). Conditions: P450-Glo CYP1A2 enzyme, luciferin luminescence, 1 h; series mostly up to 53 µM; activity change, negative = inhibition: at the top concentration.
Sequence of Cytochrome P450 1A2 (Homo sapiens) (P05177 whole entry, looked up): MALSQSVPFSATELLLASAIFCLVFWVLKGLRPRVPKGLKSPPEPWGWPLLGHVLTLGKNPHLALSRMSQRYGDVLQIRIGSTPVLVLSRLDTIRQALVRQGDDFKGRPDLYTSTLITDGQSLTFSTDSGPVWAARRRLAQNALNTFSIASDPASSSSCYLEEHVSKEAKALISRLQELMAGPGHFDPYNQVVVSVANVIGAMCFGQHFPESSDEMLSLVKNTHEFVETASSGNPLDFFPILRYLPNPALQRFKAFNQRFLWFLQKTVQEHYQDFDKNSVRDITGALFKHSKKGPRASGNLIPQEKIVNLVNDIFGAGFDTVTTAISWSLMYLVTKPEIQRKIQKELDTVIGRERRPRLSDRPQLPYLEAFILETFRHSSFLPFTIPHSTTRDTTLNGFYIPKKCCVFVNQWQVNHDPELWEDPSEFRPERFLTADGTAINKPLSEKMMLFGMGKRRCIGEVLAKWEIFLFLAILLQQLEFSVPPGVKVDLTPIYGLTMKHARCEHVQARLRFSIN
In short: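 P450-Glo CYP1A2 enzyme–proluciferin substrate mix with compound 10 min at room temperature, then NADPH regeneration 1 h at room temperature. Luciferin detection reagent added, luminescence read after 20 min; furafylline positive control.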

Row | Structure (SMILES) | activity change, negative = inhibition | Potency
15 | O=C(O)Cc1csc(-c2ccc(Cl)cc2)n1 | 6.64% (inactive) | –
16 | Cc1ccc(C(=O)c2ccc(CC(=O)O)n2C)cc1 | -3.96% (inactive) | –
17 | Cc1ccc(-c2ncc(Cl)cc2-c2ccc(S(C)(=O)=O)cc2)cn1 | -9.59% (inactive) | –
18 | CC1=CCC(O)(C(C)C)CC1 (stereo unspecified) | -11.7% [at 115 µM] (inactive) | –
19 | Cc1ncc([C@@H](CCCCCCc2ccc3c(n2)NCCC3)CC(=O)O)cn1 | -16.1% [at 115 µM] (inactive) | –
20 | CC1=CC(=O)[C@H]2C[C@@H]1C2(C)C | -27.7% [at 115 µM] (inactive) | –
21 | CC[N+](CC)(CC)CCOc1cccc(OCC[N+](CC)(CC)CC)c1OCC[N+](CC)(CC)CC | -3.68% (inactive) | –
22 | CCCCOCCOC(=O)COc1cc(Cl)c(Cl)cc1Cl | – | 39.9 µM (active)
23 | CCN(CC#N)c1cccc(C)c1 | – | 28.3 µM (active)
24 | FB(F)F | -2.81% [at 115 µM] (inactive) | –
25 | C=C(C)C(=O)OCC1CCCO1 (stereo unspecified) | -8.44% [at 115 µM] (inactive) | –
26 | CCN(C=O)CC | -6.44% [at 115 µM] (inactive) | –
27 | CCC1C(=O)OCC1Cc1cncn1C (stereo unspecified) | -5.68% (inactive) | –
28 | CO/N=C(\C(=O)N[C@@H]1C(=O)N2C(C(=O)O)=C(CSc3nc(=O)c(O)nn3C)CS[C@H]12)c1csc(N)n1 | -11.2% (inactive) | –
29 | CC(=O)Nc1ccc(OCC(O)CNC(C)C)cc1 (stereo unspecified) | 15.3% (inactive) | –
30 | COCCOCC(OC)OC | 3.59% (inactive) | –

Row | Structure (SMILES) | activity change, negative = inhibition | Potency
31 | CCOC(=O)COc1cc(-n2ncc(C(F)(F)F)c(C)c2=O)c(F)cc1Cl | – | 35.6 µM (active)
32 | CC(C)(N)C#N | -14.5% [at 115 µM] (inactive) | –
33 | CC1OC1C1CCC2(C)OC2C1 (stereo unspecified) | -23.9% [at 115 µM] (inactive) | –
34 | Nc1ccncc1N | 13.8% (inactive) | –
35 | Cc1onc(-c2c(Cl)cccc2Cl)c1C(=O)Cl | -26.8% (inactive) | –
36 | NC(=O)N1c2ccccc2CC(=O)c2ccccc21 | – | 3.23 µM (active)
37 | CCCCCCCCCCCCCCC(=O)O | – | 35.7 µM (active)
38 | C=CCOCC(O)CO (stereo unspecified) | -16.8% [at 115 µM] (inactive) | –
39 | Cc1ccnc(NS(=O)(=O)c2ccc(N)cc2)n1 | 1.25% (inactive) | –
40 | N[C@@H](CCC(=O)O)C(=O)O | – | 39.9 µM (active)
41 | CN1[C@@H]2CC[C@H]1CC(OC(=O)C(O)c1ccccc1)C2 (stereo partly specified) | -1.68% (inactive) | –
42 | CCOC(=O)COC(=O)c1ccccc1C(=O)OCC | – | 7.96 µM (active)
43 | C[C@H]1C[C@H]2[C@@H]3CCC4=CC(=O)C=C[C@]4(C)[C@H]3C(=O)C[C@]2(C)[C@@]1(O)C(=O)CO | – | 27.5 µM (active)
44 | Cc1coc2ccccc2c1=O | – | 15.5 µM (active)
45 | CC(CC=O)CC(C)(C)C (stereo unspecified) | -19.5% [at 115 µM] (inactive) | –
46 | O=[N+]([O-])c1cncn1CCN1CCOCC1 | 6.99% (inactive) | –
